{
  "source": "PubChem BioAssay (EPA / NIEHS)",
  "note": "Values joined by “and” are separate entries in the source; they are usually repeats but may differ in a detail not shown here. Equal values may be shown once. Where a structure was tested more than once in an assay, its records may differ in their call. Active and inactive are the calls of the source. How the source made its calls: active means hit-call score of the fitted dose curve at least 0.9, where 1 is the maximum; inactive means score below 0.9.",
  "data": [
    {"read-out": "CD40, CD40 (gene 958)", "assay": "BSK_SAg_CD40: BioMAP Diversity Plus: SAg Assay for CD40 Biomarker Activity (AID 2283088)", "details": "primary human HUVEC with PBMC; actives raise or lower the signal", "procedure": "BSK_SAg is a cell-based, multiplexed-readout assay that uses umbilical vein endothelium and peripheral blood mononuclear cells, a human vascular primary cell co-culture, with measurements taken at 24 hours after chemical dosing in a 96-well plate.BSK_SAg_CD40 is one of 10 assay component(s) measured or calculated from the BSK_SAg assay. It is designed to make measurements of enzyme-linked immunosorbent assay, a form of binding reporter, as detected with fluorescence intensity signals by Enzyme-linked immunosorbent assay technology.Data from the assay component BSK_SAg_CD40 was analyzed into 1 assay endpoint. This assay endpoint, BSK_SAg_CD40, was analyzed with bidirectional fitting relative to DMSO as the negative control and baseline of activity. Using a type of binding reporter, gain or loss-of-signal activity can be used to understand changes in the signaling as they relate to the gene CD40. Furthermore, this assay endpoint can be referred to as a primary readout, because this assay has produced multiple assay endpoints where this one serves a signaling function. To generalize the intended target to other relatable targets, this assay endpoint is annotated to the cytokine intended target family, where the subfamily is inflammatory factor.\nThe levels of cell surface (or secreted, indicated by the prefix \"s\") biomarker endpoints were measured by ELISA. Overt cytotoxicity to cells in confluent adherent cultures (all systems other than the BT system) was assessed by measuring total protein levels using sulforhodamine B (SRB) staining in parallel cultures at the time of biomarker measurements, indicated as SRB endpoints. For proliferation assays for adherent cell types, individual cell types are cultured at sub-confluence and relative cell numbers quantified by SRB staining at time points optimized for each system (48 h: 3C and CASM3C systems; 72 h: BT and HDF3CGF systems; 96 h: SAg system). SRB was performed by staining cells with 0.1% SRB after fixation with 10% TCA and reading wells at 560 nm.Viability and proliferation of PBMC (T cells) was quantified by Alamar Blue reduction for the SAg and BT systems. For PBMC viability (referred to as PBMC Cytotoxicity within the assay endpoint names), cells were plated (75,000/well in a 96-well plate) and then chemical samples added for 1 h before addition of activators, SEB and TSST-1 (20 ng/mL final concentration each). Cells were incubated for 90 h. Then, Alamar Blue (20 uL/well) (Invitrogen, Cat DAL1100) was added for 6 h, and the plates were read with a fluorescence microplate reader at 546/580 nm (excitation/emission). For PBMC proliferation, cells were plated and activated as above but incubated for only 16 h prior to addition of Alamar Blue. Plates were read after 6 h.", "values": [
      {"smiles": "CCOC(C=C(C)CCC=C(C)C)OCC", "AC50": "3.97 µM (active)"},
      {"smiles": "O=C(O)CCC(F)(F)C(F)(F)C(F)(F)C(F)(F)C(F)(F)C(F)(F)C(F)(F)F", "outcome": "inactive"},
      {"smiles": "O=S(=O)(Cl)C(F)(F)C(F)(F)C(F)(F)C(F)(F)C(F)(F)C(F)(F)C(F)(F)C(F)(F)F", "outcome": "inactive"},
      {"smiles": "OCC(F)(F)C(F)(F)C(F)(F)CO", "outcome": "inactive"},
      {"smiles": "NC(=O)C(F)(F)C(F)(F)C(F)(F)C(F)F", "outcome": "inactive"},
      {"smiles": "OCC(O)CC(F)(F)C(F)(F)C(F)(F)C(F)(F)F", "note": "(stereo not given)", "outcome": "inactive"},
      {"smiles": "NC(=O)C(F)(F)C(F)(F)C(F)(F)F", "outcome": "inactive"},
      {"smiles": "CCN(CCO)S(=O)(=O)C(F)(F)C(F)(F)C(F)(F)C(F)(F)C(F)(F)C(F)(F)C(F)(F)C(F)(F)F", "AC50": "22.8 µM (active) and 46 µM (active)"},
      {"smiles": "Nc1cc([N+](=O)[O-])cc(Cl)c1O", "outcome": "inactive"},
      {"smiles": "O=S(=O)(O)CCC(F)(F)C(F)(F)C(F)(F)C(F)(F)F", "outcome": "inactive"},
      {"smiles": "O=C(O)C(F)(F)C(F)(F)C(F)(F)C(F)(F)C(F)(F)C(F)(F)C(F)F", "outcome": "inactive"},
      {"smiles": "O=C1c2c(O)ccc(Nc3ccc(CCO)cc3)c2C(=O)c2c([N+](=O)[O-])ccc(O)c21", "AC50": "25.9 µM (active)"},
      {"smiles": "OCC(F)(F)C(F)(F)C(F)(F)C(F)(F)C(F)(F)C(F)(F)CO", "outcome": "inactive"},
      {"smiles": "CCN=C1C=CC(=C(c2ccc(N(CC)CC)cc2)c2ccc(N(CC)CC)cc2)c2ccccc21", "AC50": "1.69 µM (active) and 1.51 µM (active)"},
      {"smiles": "FC(F)(F)C(F)(F)C(F)(F)CC1CO1", "note": "(stereo not given)", "outcome": "inactive"},
      {"smiles": "C[C@]12CC[C@H]3C(=CCc4cc(O)ccc43)[C@@H]1CCC2=O", "outcome": "inactive"},
      {"smiles": "CC(C)CCCC(C)CCO", "note": "(stereo not given)", "outcome": "inactive"},
      {"smiles": "C=CC(=O)OCCC(F)(F)C(F)(F)C(F)(F)C(F)(F)F", "AC50": "30 µM (active)"},
      {"smiles": "O=C(O)CCC(F)(F)C(F)(F)C(F)(F)F", "outcome": "inactive"},
      {"smiles": "NS(=O)(=O)C(F)(F)C(F)(F)C(F)(F)C(F)(F)C(F)(F)C(F)(F)F", "AC50": "26.3 µM (active) and 30 µM (active)"},
      {"smiles": "CC1=CC2C3C=CC(C3)C2C1C", "note": "(stereo not given)", "outcome": "inactive"},
      {"smiles": "NC(=O)C(F)(F)C(F)(F)C(F)(F)C(F)(F)C(F)(F)C(F)(F)C(F)(F)F", "outcome": "inactive"},
      {"smiles": "Cc1cc(O)c(C(C)(C)C)cc1C(C)(C)C", "AC50": "5.09 µM (active)"},
      {"smiles": "Cc1ccc(O)c(-n2nc3ccccc3n2)c1", "outcome": "inactive"},
      {"smiles": "CCN(CC)c1ccc(N=Nc2ccccc2)cc1", "AC50": "14.2 µM (active)"},
      {"smiles": "CCN(CC)c1ccc2c(c1)Oc1cc(N(CC)CC)ccc1C21OC(=O)c2ccccc21", "outcome": "inactive"},
      {"smiles": "CCN(CC)c1ccc(C=O)cc1", "outcome": "inactive"},
      {"smiles": "NC(O)(C(F)(F)F)C(F)(F)F", "outcome": "inactive"},
      {"smiles": "C[Si](Cl)(Cl)CCC(F)(F)C(F)(F)C(F)(F)C(F)(F)C(F)(F)C(F)(F)F", "outcome": "inactive"},
      {"smiles": "Cc1cnccn1", "outcome": "inactive"},
      {"smiles": "OCCCCC(F)(F)C(F)(F)C(F)(F)C(F)(F)F", "outcome": "inactive"},
      {"smiles": "FC(F)(F)C(F)(F)C(F)(F)C(F)(F)C(F)(F)C(F)(F)CC[Si](Cl)(Cl)Cl", "outcome": "inactive"},
      {"smiles": "CCN(CC)c1ccc(C=O)c(O)c1", "outcome": "inactive"},
      {"smiles": "O=C1C=CC(=O)N1c1ccc(Cc2ccc(N3C(=O)C=CC3=O)cc2)cc1", "AC50": "12.1 µM (active)"},
      {"smiles": "Cc1ccc(S(=O)(=O)C(I)I)cc1", "AC50": "2.98 µM (active)"},
      {"smiles": "C=CC(=O)OCC(F)(F)C(F)(F)C(F)(F)COC(=O)C=C", "AC50": "16.3 µM (active) and 12.2 µM (active)"},
      {"smiles": "C=CC(=O)OCC(F)(F)C(F)(F)C(F)(F)C(F)(F)C(F)(F)C(F)(F)C(F)(F)C(F)F", "AC50": "18.1 µM (active)", "outcome": "inactive"},
      {"smiles": "NCC(F)(F)C(F)(F)C(F)(F)C(F)(F)C(F)(F)C(F)(F)F", "outcome": "inactive"},
      {"smiles": "Cc1cc(C)c(O)c(C(C)(C)C)c1", "AC50": "30.5 µM (active)"}
    ]}
  ]
}
